These results are taken from PubChem BioAssay (NCI).

About 79,000 compounds went through this panel and 15% of them were active in at least one assay; those are over-represented in the sample as a whole. Unmarked numbers belong to inactive results. The source made the active and inactive calls. Rule as the data show it: active = growth inhibition above about 70%; inactive = the rest. Where a SMILES comes first, the peptide text is derived from it. The star is where a group is joined. Boc = CC(C)(C)OC(=O)*

A short description of test [1]: NCI Yeast Anticancer Drug Screen. Data for the rad50 strain (AID 155).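 Also: 0% = growth of vehicle-only cultures of the same strain.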 The note with it: S. cerevisiae rad50 strain growth inhibition; at 50.0 µM; active compounds read high. The essentials:
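Growth of the mutant yeast was measured after compound exposure and referenced to vehicle-treated cultures.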

The nature of test [2]: NCI Yeast Anticancer Drug Screen. Data for the mec2-1 strain (AID 157). Particulars: S. cerevisiae mec2-1 strain, at 50.0 µM, active compounds read high. Put shortly: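 Vehicle-treated cultures served as reference for growth inhibition of compound-exposed mec2-1 yeast.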
The nature of test [3]: NCI Yeast Anticancer Drug Screen. Data for the sgs1 mgt1 strain (AID 161).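 Also: 0% = growth of cultures given vehicle only.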 The note with it: S. cerevisiae sgs1 mgt1 strain, at 50.0 µM, active compounds read high. Put shortly: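 Inhibition of yeast growth, normalised to vehicle-treated controls, is reported for a strain bearing genetic alterations in DNA damage repair.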
Test [4] can be described thus: NCI Yeast Anticancer Drug Screen. Data for the cln2 rad14 strain (AID 165).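 Also: 0% = growth equal to vehicle treated cultures.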 The note with it: S. cerevisiae cln2 rad14 strain, at 50.0 µM, active compounds read high. Put shortly:
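Each compound was tested on cln2 rad14 yeast. Inhibition of growth was calculated against vehicle-exposed controls.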

Test [5] is described as follows: NCI Yeast Anticancer Drug Screen. Data for the bub3 strain (AID 167). The note with it: S. cerevisiae bub3 mutant strain, at 50.0 µM, active compounds read high. The essentials: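 Whole-cell yeast assay. The mutant strain was incubated with compounds, and growth inhibition was determined by comparison with vehicle-treated cells.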
A short description of test [6]: NCI Yeast Anticancer Drug Screen. Data for the mlh1 rad18 strain (AID 175). Particulars: S. cerevisiae mlh1 rad18 strain growth inhibition; at 50.0 µM; active compounds read high. Put shortly:
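Vehicle-treated cultures served as the reference for growth inhibition in a yeast strain carrying DNA damage repair alterations exposed to each compound.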

For the compound `CCC(C)(C)c1ccc([N+](=O)[O-])cc1`, the growth inhibition in test [1] is 18.3%; in test [2], 8.8%; in test [3] it was 27.4%; in test [4], 15.7%; in test [5] it was -0.65%; in test [6], 2.35%.

In the case of `COc1ccc2c(c1)OC(OC)(c1ccc(OC)c(OC)c1)C(O)(OC)C2=O` (stereo unspecified), the growth inhibition was 39.4% in test [1]; 14.8% in test [2]; 27.6% in test [3]; 19.6% in test [4]; 11.8% in test [5]; 29% in test [6].

In the case of `CC(C)(C)OC(=O)NC(Cc1ccc(O)cc1)C(=O)N1CCCC1C(=O)O` (stereo not drawn) (Boc-Tyr-Pro-OH; configuration not given here), the growth inhibition was -13% in test [1]; -11.3% in test [2]; -20.9% in test [3]; -10.2% in test [4]; -22.9% in test [5]; -23.1% in test [6].

Take `CCOC(CN=Cc1cccc2ccccc12)OCC`: the growth inhibition in test [1] is -26.4%; in test [2], -1.4%; in test [3], -11.8%; in test [4], 46.7%; in test [5], -3.55%; in test [6], 18.6%.

For the compound `CC(c1ccccc1)n1cnc2c(=S)nc[nH]c21` (stereo unspecified), the growth inhibition in test [1] was 17.1%; in test [2] it was -20.9%; in test [3], -7.55%; in test [4], 3.35%; in test [5] it was -5.85%; in test [6], -9.95%.

For `NC(=S)N/N=C/C=C/c1ccco1`, the growth inhibition is 8.9% in test [1]; 0.25% in test [2]; 30.6% in test [3]; -41.5% in test [4]; 20.3% in test [5]; 52% in test [6].

As for `CN(C)CCOc1cccc(OCCN(C)C)n1`, the growth inhibition in test [1] is 10.7%; in test [2], -3.25%; in test [3] it was 3.2%; in test [4], 1.1%; in test [5], 9.35%; in test [6] it was 8.7%.

Consider `Clc1ccc(C(n2cc(Br)cn2)n2cc(Br)cn2)cc1`, for which the growth inhibition in test [1] is 89.6% (active); in test [2], 90.8% (active); in test [3] it was 90.7% (active); in test [4] it was 90.2% (active); in test [5] it was 91% (active); in test [6], 87.5% (active).

In the case of `CC(=O)Oc1cc2oc([O-])c[n+]2c2ccccc12`, the growth inhibition in test [1] was 28.6%; in test [2], 14.2%; in test [3], 22.7%; in test [4], 5.45%; in test [5], 12.6%; in test [6], 0.95%.

For `CCCCOC(=O)CC1CCCCC1`, the growth inhibition in test [1] is -15.3%; in test [2] it was -8.95%; in test [3] it was -30.8%; in test [4], -6.1%; in test [5], -5.6%; in test [6] it was -10.2%.

Regarding `CC1(C(=O)O)C2CCC(C2)C1C(=O)O` (stereo unspecified), the growth inhibition in test [1] was 11.8%; in test [2], 5.8%; in test [3] it was -2.7%; in test [4], -46.1%; in test [5], 3.7%; in test [6], 3.35%.

For the compound `C=CCOC(OCC=C)C(C)C`, the growth inhibition in test [1] was -0.5%; in test [2], -12.2%; in test [3], -13.9%; in test [4] it was -3.4%; in test [5], -23.4%; in test [6], -3.4%.

With `CCC(=O)/C=C/c1ccccc1`, the growth inhibition is -1.55% in test [1]; -14.2% in test [2]; -22.1% in test [3]; -23.9% in test [4]; -34.5% in test [5]; -47.6% in test [6].

For the compound `CCN(CC)C(=N)N`, the growth inhibition in test [1] is -11.6%; in test [2], -1.55%; in test [3], -27.2%; in test [4], -34.2%; in test [5] it was -22%; in test [6], -14.4%.

Regarding `O/N=C/c1ccccc1O`, the growth inhibition in test [1] was 14.9%; in test [2], -19.1%; in test [3], -0.3%; in test [4] it was 9.65%; in test [5], -7.85%; in test [6], 10.2%.

On to `Cn1ncc2c(N)nc(NCCO)nc21`, for which the growth inhibition was 1.1% in test [1]; 4.75% in test [2]; -4.75% in test [3]; -19.1% in test [4]; 13.7% in test [5]; -0.2% in test [6].

Take `O=C(C(=O)c1cccc(C(=O)C(=O)c2ccccc2)c1)c1ccccc1`: the growth inhibition in test [1] is 5.45%; in test [2], -10.6%; in test [3], -15.2%; in test [4], 17.3%; in test [5], -29%; in test [6] it was 9.5%.

Turning to `Cc1cc(S(=O)(=O)Nc2nc(N)nc(N3CCOCC3)n2)c(SCC(=O)O)cc1Cl`, the growth inhibition in test [1] is 5.75%; in test [2] it was 19.4%; in test [3] it was 15.2%; in test [4], 12.9%; in test [5] it was 6.25%; in test [6], 18.2%.

`CCOC(=O)CCCCN(CC)CCCCC(=O)OCC`: the growth inhibition in test [1] was 2.65%; in test [2] it was -1.5%; in test [3], 11.1%; in test [4] it was -2.25%; in test [5], 16.6%; in test [6], -19.6%.

In the case of `COC1=C(OC)C(=O)c2cc(SC)c(=O)c(SC)cc2C1=O`, the growth inhibition in test [1] was -54.8%; in test [2], -29.2%; in test [3] it was -40.5%; in test [4] it was -22.1%; in test [5], -54.6%; in test [6] it was -60.2%.

As to `Cc1ccc(C2=Nn3c(nc4sc5c(c4c3=O)CCCC5)SC2)cc1`, the growth inhibition was -25.7% in test [1]; -19.4% in test [2]; -39.1% in test [3]; -5.9% in test [4]; -27.4% in test [5]; -21.8% in test [6].
